Pf apPOL inh: Pf-apPOL DNA polymerase inhibition; Recombinant Pf-apPOL, molecular beacon fluorescence, 1.5 h; inhibition, % at 10 µM; actives 0.25% (n = 210,000); AID 1794808
mHTT-CaM PPI inh: inhibitors of human mutant huntingtin-calmodulin interaction; P42858; AlphaScreen His-mHTT/GST-CaM binding, luminescence; inhibition, % at 15 µM; actives 3.6% (n = 190,000); AID 1671202;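 further: 0% = both proteins with DMSO and 100% = one protein alone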
* marks the source's active call; other numbers are inactive results; nt = not tested or not shown. The list is not random: actives were taken first. Their share in the collection is about 3.5%. No stated cut-off is given here; in the data, active means inhibition above about 50%; inactive means the rest.

SMILES	Pf apPOL inh	mHTT-CaM PPI inh
CCC(=O)NC(c1ccco1)c1ccc2cccnc2c1O (stereo unspecified)	3	100*
COc1ccccc1N=Cc1cc(OC)c(OCc2ccccc2)cc1[N+](=O)[O-]	-12	95*
Cc1nc2c(C(=O)NCc3ccc(F)cc3)cnn2c(C)c1Cc1ccccc1	-7	19
Cc1ccc(C2C3CN(Cc4ccccc4)CC=C3C(C(=O)O)=C(N)C2(C#N)C#N)o1 (stereo unspecified)	1	52*
CCC(=O)N1CCc2cc(N3CC(C(=O)NCc4ccc5c(c4)OCO5)CC3=O)ccc21 (stereo unspecified)	1	2
O=C1C=CC(=O)N1c1ccc(Oc2cccc(Oc3ccc(N4C(=O)C=CC4=O)cc3)c2)cc1	-6	91*
COc1ccc(NC(=O)C2CCN(c3cncnc3N3CCCCC3)CC2)cc1	2	5
CN(C)c1cccc(C(=O)N2CCC(CCOc3cccc(F)c3)CC2)c1	-2	84*
CCN(CC)c1ccc(C2Oc3nc(SC)nnc3-c3ccccc3N2C(C)=O)c(OC)c1 (stereo unspecified)	-10	59*
Cc1ccnc(NS(=O)(=O)c2ccc(C(C)(C)C)cc2)c1	-2	100*
CC1=C/C(=C/c2ccc(-c3ccc([N+](=O)[O-])cc3)o2)C(=O)O1	3	19
Cc1ccccc1NC(=O)N1CCC2(CC1)Nc1cc(F)ccc1-n1cccc12	-5	35
O=C(O)c1ccc(NC2=CC(=NS(=O)(=O)c3ccc(Cl)cc3)c3ccccc3C2=O)cc1	5	82*
O=C(NC(Nc1ccccc1)C(Cl)(Cl)Cl)c1ccc(Cl)cc1 (stereo unspecified)	-2	16
COc1ccccc1/C=C1\SC(=O)N(Cc2ccc(F)cc2)C1=O	-6	-3
COc1cccc(CNc2ccc3c(c2)ncn3C)c1O	-7	10
NC1CCCc2c1[nH]c1ccc([N+](=O)[O-])cc21 (stereo unspecified)	3	12
O=C(NCCSc1c[nH]c2ccccc12)c1cccc(C(F)(F)F)c1	-6	19
CC(C)C1C(=O)N(Cc2cn(CCC3OCCO3)nn2)CCS(=O)(=O)N1Cc1ccc(-c2cccc(CO)c2)cc1 (stereo unspecified)	-5	45
O=C(c1ccccc1)N1CCC(CCNS(=O)(=O)c2ccccc2)CC1	1	50*
COc1ccccc1NC(=O)c1nn(C)cc1Br	61*	-3
COc1ccccc1-n1c(CSc2ccccc2[N+](=O)[O-])n[nH]c1=S	1	nt
O=C(Cn1c(=O)n(-c2cccc(C(F)(F)F)c2)c(=O)c2sccc21)NC1CCCC1	1	1
N#CC1=C(N)Oc2cc(O)ccc2C1c1ccc(Br)cc1 (stereo unspecified)	-13	27
Cn1cccc1C1(C(F)(F)F)NN(c2ccccc2)C(N)=C1C#N (stereo unspecified)	3	11
SMILES	Pf apPOL inh	mHTT-CaM PPI inh
CN(C)C1N(C(=O)c2cccc(Br)c2)N=C2c3ccccc3S(=O)(=O)N21 (stereo unspecified)	0	11
Cc1ccc(C)c(C(=O)N(CCn2cccn2)c2nc3c(F)cccc3s2)c1	-6	-11
CCCN1C(=O)/C(=C\c2nc3ccccc3c(=O)n2CC)c2ccccc21	-2	12
COC(=O)C1CN(Cc2ccc(F)cc2)CCS(=O)(=O)N1Cc1ccc(C)cc1 (stereo unspecified)	-2	50*
CCOc1ccc(N(CC(=O)Nc2ccccc2OCC)S(C)(=O)=O)cc1	-2	15
CCOc1ccc2c(=O)c(-c3ccc4c(c3)OCCO4)c(C)oc2c1C	-3	-1
COc1ccccc1CC(=O)Nc1ccc2c(c1)OCO2	-4	7
O=C(NCCN1CCOCC1)c1cnc2n(c1=O)CCS2	-1	1
O=C1CSC2(C(=O)Nc3ccccc32)N1c1cccc(Cl)c1 (stereo unspecified)	0	-1
CC12CN3CC(C)(CN(C1)C3c1ccccc1)C2=O (stereo unspecified)	1	-2
Cc1noc(COC2CCCN(C(=O)c3ccc(Cl)s3)C2)n1 (stereo unspecified)	-3	-6
COC(C(=O)NCCC1=CCCCC1)c1ccccc1 (stereo unspecified)	0	-7
COc1cc(/C=C2\C(=O)ON=C2C)cc(Cl)c1OCc1cccc(F)c1	0	86*
Cc1ccc2cccc(SCc3ccc([N+](=O)[O-])cc3)c2n1	-1	3
Cc1ccccc1CSCc1ccc(C(=O)O)o1	-6	5
O=S1(=O)CC2c3ccccc3CN2CN1Cc1ccc(F)cc1 (stereo unspecified)	-2	-2
CCCN1C(=O)C(C)(C(=O)NCc2ccc(C)cc2)Oc2cccnc21 (stereo unspecified)	-2	-4
NS(=O)(=O)c1ccc(NC(=O)c2ccc(F)cc2)cc1	-1	2
COc1ccc(C(=O)N2CCCC3(C2)Nc2ccccc2NC3=NC(C)(C)C)c(OC)c1 (stereo unspecified)	8	41
Cc1cccc(CNC(=O)c2nn(C)c3c2CN(C(=O)c2ccc(F)cc2)CC3)c1	-5	51*
COc1ccc(-c2c(C)oc3cc(O)ccc3c2=O)cc1	62*	-5
O=C(Nc1nc(C(F)(F)F)cs1)c1cc([N+](=O)[O-])cc([N+](=O)[O-])c1	-1	11
Cc1ccc(CNC(=O)c2ccc(-c3cccnc3)nc2)o1	4	-9
Nc1nc2c(nc(N=Nc3c(O)[nH]c4ccccc34)n2C2OC(CO)C(O)C2O)c(=O)[nH]1 (stereo unspecified)	nt	63*
O=[N+]([O-])c1cccc(CN2CCN(C/C=C/c3ccccc3)CC2)c1	-12	51*
SMILES	Pf apPOL inh	mHTT-CaM PPI inh
COc1ccc2c(c1)CN(c1ccc(Cl)cc1)CO2	-8	51*
O=C(Nc1nc(-c2ccccn2)cs1)c1ccc([N+](=O)[O-])o1	-55	74*
CN1c2ccccc2C(=O)NC12CCN(C(=O)c1ccccc1F)CC2	-3	-3
CCOc1ccccc1NC(=O)N(Cc1ccsc1)C1CC1	-3	-27
Cc1cc(S(=O)(=O)N2CCc3nc(-c4ccccc4)ncc3C2)ccc1F	0	0
Cc1c(Cl)cccc1NC(=O)CN(C)S(=O)(=O)c1ccc2[nH]c3c(c2c1)CCCC3	-1	52*
CC(=O)Nc1ccc(OCC(O)Cn2c3ccccc3c3ccccc32)cc1 (stereo unspecified)	-2	26
Clc1ccc(Nc2nc(NCCCn3ccnc3)nc3nc[nH]c23)cc1	-10	99*
C=CCn1c(=O)c2ccc(C(=O)NCC(C)C)cc2n2c(=O)n(CC(N)=O)nc12	4	-4
COc1cc(N2C(=O)NC3CC2(C)Oc2ccc(Cl)cc23)cc(OC)c1OC (stereo unspecified)	0	-9
O=C(c1cc(F)cc(F)c1)N1CCC(n2c(-c3ccco3)nc3cccnc32)C1 (stereo unspecified)	-2	28
O[C@H]1C[C@H](c2ccccc2)N(CC2CCCCC2)C[C@@H]1n1cc(-c2ccc(F)cc2)nn1	1	55*
COc1ccc(C(=O)Nc2ccc(-n3nncc3-c3ccc(OC)c(OC)c3)cc2)cc1OC	-4	25
O=S1(=O)c2ccc(Br)cc2OC[C@@H](Cc2ccccc2)N1Cc1cn(CCC2OCCO2)nn1	-3	-17
CCOC(=O)COc1ccc2c(C)c(-c3ccc(OC)cc3)c(=O)oc2c1	-28	-21
Cc1ccc(-c2csc(Nc3ccc(Cl)cc3)n2)cc1	0	47
CCc1nc(N2CCN(C)CC2)c2c(C)nn(-c3ccccc3Cl)c2n1	-2	8
COc1ccc(C2=CC(c3ccccc3)n3nc(CCCO)nc3N2)cc1 (stereo unspecified)	-18	17
Clc1ncnc2c1[nH]c1ccc(Br)cc12	-5	5
Cc1ccc(C(c2ccc(C)o2)c2ccccc2Br)o1	-1	-16
Cc1cc(C)cc(-n2cc3c(c2-c2ccccc2)c(=O)n(C)c(=O)n3C)c1	83*	36
COc1ccc(C)cc1NC(=O)CCc1cccc2[nH]ccc12	0	11

Screening results as filed in PubChem.
